Sampled rows, rich in hits. Any-hit rate of the full collection: about 1.8%.
NLRP3 yeast inh: NALP3 inhibition in yeast. Yeast reconstituted NLRP3/ASC/caspase-1, beta-gal luminescence, 24 h. inhibition, % at 10 µM. 0.39% of 330,000 active. AID 2825;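 active = inhibition of 50% or more; inactive = inhibition below 50%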;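 note: plate controls were induced DMSO wells for no effect and uninduced yeast grown without galactose for full effect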
Mot1-301 SUMO: SUMOylation pathway inhibition by Mot1-301 growth rescue; S. cerevisiae Mot1-301 growth rescue, ATP luminescence, 38.5C; percent above DMSO median, 100 means doubled; growth rescue, % at 18.8 µM; 1% of 320,000 active; AID 2716;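 active = every valid replicate shows activation above 250% relative to neutral control wells; inactive = the rest, any valid replicate at or below 250%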;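 note: OY570 slx delta 5 strain wells were the positive control but not used for scaling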
PolyA inh: yeast polyadenylation inhibition. S. cerevisiae SKY197-pL101 polyadenylation reporter, beta-gal luminescence; efflux-impaired pdr1/pdr3 knockout yeast; score 100 = 6 SD above DMSO. activity score, % at 12 µM. 0.02% of 300,000 active. AID 1875;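 active = lowest replicate activity score at least 50, where 100 means six control SD above control mean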;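 note: yeast exposed to compound for 9 h at 30 °C; higher score means more reporter readthrough which indicates perturbed polyadenylation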
NALP1 yeast inh: blocks the NALP1 inflammasome reconstituted in yeast; S. cerevisiae NALP1/ASC/caspase-1 growth, X-gal OD620, 72 h; AID 2071; inhibition, % at 10 µM; 0.61% of 280,000 active; in the data active = inhibition mostly above about 24%, no sharp cut-off; inactive = mostly below about 32%
Mot1 SUMO dose: SUMO pathway inhibitors in yeast Mot1-301 growth. S. cerevisiae Mot1-301 galactose growth, ATP luminescence, 24 h; -100 = growth of slx-deleted rescue strain. growth activity, percent, % at 42 µM. 2,300 tested, under 10 active. AID 493004. shares compounds with Mot1-301 SUMO;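 active = Signal drops as the depositor expects, and the fitted half-maximal dose is no more than ten times the top valid tested dose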;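 note: more negative values mean stronger growth rescue toward the control strain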
* marks the source's active call; other numbers are inactive results; ? = inconclusive; nt = not tested or not shown; + = active, no number; [ ] = dose if it differs, or a comment.

SMILES | NLRP3 yeast inh | Mot1-301 SUMO | PolyA inh | NALP1 yeast inh | Mot1 SUMO dose
CCOC(=O)c1c(C(F)(F)F)cc(-c2ccc(F)cc2)nc1C | 16.6 | -12.9 | 6.9 | 26.5 | nt
Cc1ccc2cc3c(NC(=O)CC(C)C)nn(C)c3nc2c1 | 25.9 | 12.5 | 6.8 | 7.1 | nt
Cc1ccc(C(=O)c2coc3ccc(O)c(Cl)c23)cc1 | 37.2 | 10.9 | -11.8 | 13.3 | nt
C/C(CC1(O)C(=O)Nc2ccccc21)=N\O (stereo unspecified) | 9.5 | 518.6* | -13.2 | 5.0 | -0.2
O=C(C[C@H]1C/C=C\CC[C@@H](Cc2ccc(F)cc2)C(=O)OC[C@H]2CCCN2C1=O)N[C@H](CO)Cc1ccccc1 | 6.4 | nt | nt | nt | nt
COc1cccc(/C=N/NC(=O)CNC(=O)c2ccco2)c1O | -5.2 | 400.0* | 17.8 | -41.9 | -0.6
COc1ccc(NC(=O)c2ccc(-n3cncn3)c([N+](=O)[O-])c2)cc1 | 15.5 | 900.8* | 18.8 | 2.7 | -0.6[21 µM]
Cc1cccc(OCCC(=O)Nc2ccc(F)c(F)c2)c1 | 29.7 | 380.3* | 3.2 | 19.0 | 0.0
Oc1c(Br)cc(Br)cc1/C=N/NC(=S)N[C@H]1CC2C=CC1C2 (stereo partly specified) | 12.9 | 5.8 | -43.0 | 8.9 | nt
CCC1CCCCN1C(=O)CSc1nc2c([nH]c3ccccc32)c(=O)n1C (stereo unspecified) | -1.6 | 631.1* | -2.2 | 17.1 | 0.9
Cc1ccc(NC2c3ncccc3C(=O)N2C2CCCCC2)cc1C (stereo unspecified) | 2.6 | 394.7* | 7.2 | nt | -0.7
CCOC(=O)c1ccc(NC(=O)c2nc[nH]c2C(=O)N2CCc3ccccc3C2)cc1 | 20.7 | 371.0* | -0.5 | nt | 0.3
O=S(=O)(CCN1CCCCC1)Oc1ccc(Cl)cc1Cl | 12.1 | 921.7* | 12.2 | 18.1 | 0.7
COc1ccc(C2=NN(C(=S)Nc3ccccc3)C(c3ccccc3)C2)cc1 (stereo unspecified) | 17.6 | + | -28.2 | 6.6 | -0.9
Clc1nc(NCc2ccco2)nc(N2CCCCC2)n1 | 19.9 | 174.4 | -3.8 | 5.9 | nt
CC(=O)Nc1cccc(NC(=S)Nc2ccc(F)cc2F)c1 | 5.0 | 604.8* | -10.0 | 1.4 | -0.1
CC(=O)c1cccc(NC(=O)CN(c2cccc(F)c2)S(C)(=O)=O)c1 | 18.9 | 681.8* | 10.6 | -3.9 | -0.3
COc1ccc2oc(=O)c(C(=O)NCc3ccco3)cc2c1 | 12.1 | 653.8* | ? | 10.0 | 0.0
CCOC(=O)c1c(N)sc(C(=O)N2CCCC(C(N)=O)C2)c1C (stereo unspecified) | -0.7 | 933.1* | 5.9 | nt | 0.5
CC(C)(C)NC(=O)CCC1COc2ccccc2O1 (stereo unspecified) | 7.7 | -20.0 | -2.1 | 5.8 | nt
CCOc1ccc(NC(=O)C2CC(=O)N3CCCN=C3S2)cc1 (stereo unspecified) | 15.7 | + | -10.0 | -3.9 | -0.2
CCC1Nc2ncnc(N3CCCCC3)c2N(Cc2ccc(Cl)cc2)C1=O (stereo unspecified) | 15.5 | 22.7 | nt | nt | nt
CC1CCCCN1C(=O)Cn1cnc2cc([N+](=O)[O-])ccc2c1=O (stereo unspecified) | 31.6 | 3.0 | 15.7 | -0.2 | nt
Cc1cccc(C)c1OCC(O)CN1CCN(c2ccccn2)CC1 (stereo unspecified) | 19.8 | nt | 27.6 | -4.5 | nt
O=C(CCl)N(Cc1cc(=O)[nH]c2ccccc12)c1ccccc1 | 0.6 | 490.8* | -12.6 | 7.7 | 0.1
SMILES | NLRP3 yeast inh | Mot1-301 SUMO | PolyA inh | NALP1 yeast inh | Mot1 SUMO dose
COC(=O)c1cccc(NC(=O)c2ccc[n+]([O-])c2)c1 | 15.2 | 561.0* | 12.3 | 16.9 | 0.5
CC(C)c1ccc(-c2cc(C(=O)N3CCOCC3)c3cc(Br)ccc3n2)cc1 | 10.2 | 614.2* | -2.7 | 14.2 | 0.0
CCOC(=O)Cc1csc(NC(=O)c2cccs2)n1 | 28.4 | -8.0 | -6.4 | 20.6 | nt
COc1cc2c(cc1OC)CN(C(=O)Cc1c(F)cccc1Cl)CC2 | -7.7 | 475.3* | 19.2 | 4.7 | 0.5
COc1ccc(CN(CC(=O)NCc2ccco2)C(=O)CCC(=O)Nc2nccs2)cc1 | 5.4 | 868.1* | 10.4 | 3.2 | 0.1
COc1cc(/C=C(\C#N)C(=O)NCCc2ccccc2)cc(OC)c1O | 32.7 | -0.6 | -27.3 | 0.9 | nt
CCNC(=O)NC(C(=O)OC)C12CC3CC(CC(C3)C1)C2 (stereo unspecified) | 8.6 | 562.3* | 1.1 | -12.6 | 0.6
